Consider 99 compounds from PubChem BioAssay AID1578 (Sanford-Burnham Center for Chemical Genomics, 2009).

Out of some 290,000 compounds screened, about 3,000 (1%) were called active. Only a selection was taken, and actives are over-represented in it overall. A number with no mark means an inactive call. Cut-off read from the data, not from the text of the source: active = inhibition mostly above about 36% (no sharp cut-off); inactive = mostly below about 34%.

In general, inhibition refers to the change of the read-out against control, counted positive when it falls.

This assay in a line: inhibition of NOD1-driven NF-kB reporter – cell-based, luminescence, uHTS, primary screen (AID 1578).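 Note: HEK-293T reporter cells stimulated with the NOD1 agonist gamma-tri-DAP.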 The note with it: NOD1-driven NF-kB luciferase reporter cells, at 4 µM, hits give high values. Background: In a reporter assay the amount or activity of a reporter protein is the signal.
Consider `CC(C)(C)SCCNS(=O)(=O)c1ccc2ccccc2c1`, for which the inhibition was 7.5%.
On to `CN(C)c1ccc(/C=C/c2ccc3ccccc3[n+]2C)cc1`, for which the inhibition was 43.8%.
`O=C(O)c1cc(-c2ccco2)nc2ccccc12`: the inhibition is -13.5%.
In the case of `CC(=O)Nc1cccc(NC(=O)COc2ccccc2C)c1`, the inhibition was 40.3%.
The result for `COc1ccc(Cl)cc1C(=O)Nc1cccc2ncccc12` reads 13.1%; that for `COc1cc(NC(=O)c2cnn3c(C(F)F)cc(C4CC4)nc23)c(OC)cc1Cl`, -21.7%.
Take `c1coc(CNc2nc(-c3ccncc3)cs2)c1`: the inhibition is -35.7%.
Regarding `C1=Nc2c(Nc3ccccc3)ncnc2Oc2ccccc21`, the inhibition is -21%.
The result for `Cc1cc(C)c2c(N)c(C(=O)c3ccc(Br)cc3)oc2n1` reads 68.7% (active); that for `Cc1ccsc1C1C(C#N)=C(N)OC2=C1C(=O)CCC2` (centres undefined), -6.1%; that for `O=C1CCC(C(=O)Nc2ccccc2)N1` (centres undefined), -23%.
As for `COCCCNC(=O)CNC(=O)c1cn(-c2ccccc2OC)c(=O)c2ccccc12`, the figure is -30.6%.
Turning to `Cc1nc2nc(-c3ccc(Cl)cc3)cn2nc1C`, the inhibition is -11.9%.
On to `Cn1c(/C=C/c2ccccc2)nc2ccccc2c1=O`, for which the inhibition was -12.9%.
As for `CC(=O)Nc1ccc(OCc2cccc3ccccc23)cc1`, the figure is 29.7%; as for `CC(=O)OC(C(=O)NC1CCCCC1)c1ccc(Cl)c(Cl)c1` (centres undefined), -34.6%; as for `Cn1c(=O)c2c(nc3n2CC(COc2ccccc2)O3)n(C)c1=O` (centres undefined), -8.7%.
With `Nc1cccc2c1C(=O)N(C(=O)/C=C/c1cccc(Br)c1)C2=O`, the inhibition is 3.9%.
With `Cc1ccc(C(=O)NNC2=Nc3cccc4cccc2c34)cc1`, the inhibition was 34%.
The result for `Cc1ccc(C(=O)N2CCN3C(=O)c4ccccc4C23c2ccc(Cl)cc2)cc1` (centres undefined) reads -52.7%; that for `COc1ccc(CNC(=O)CN2CCN(c3cccc(C)c3C)CC2)cc1`, -3.6%; that for `CC(C)CNC(=S)N1CCC(C(=O)c2ccc(F)cc2)CC1`, 61.7% (active).
For `CN(C)S(=O)(=O)c1cccc(C(=O)Nc2ccccc2N2CCCCC2)c1`, the inhibition is -14.5%.
For `Cc1cc([N+](=O)[O-])nn1CCCC(=O)Nc1ccc(Cl)cc1Cl`, the inhibition is -21%.
The result for `CC(=O)c1c2c3c(c(Br)ccc3n(C)c1=O)C(=O)c1ccccc1-2` reads -3.8%; that for `Cc1nc(N2CCN(c3ccccn3)CC2)c2c(C)c(C(=O)Nc3ccc(F)cc3F)sc2n1`, 12.3%.
For `CC(C)NC(=S)N1CCN(Cc2ccc3c(c2)OCO3)CC1`, the inhibition is -10.8%.
As for `O=C1CCC(c2ccccc2)N1C(=O)c1cccnc1` (centres undefined), the inhibition is -12.6%.
As for `Cc1ccc(/C=N/Nc2ccc3ccccc3n2)o1`, the inhibition is 25.7%.
Turning to `CCn1c(SCC(=O)N/N=C/c2ccccc2OCC(=O)O)nnc1-c1ccc(C(C)(C)C)cc1`, the inhibition was 86.7% (active).
Regarding `COc1ccc(COc2cc(-c3cccc(OC)c3)nc3ccc(NC(=O)c4cccnc4)cc23)cc1`, the inhibition was 78.1% (active).
On to `COc1nc(NC(C)(C)C)nc(Oc2ccc(=O)n(-c3ccccc3)n2)n1`, for which the inhibition is -3.3%.
For `Nc1c(S(=O)(=O)O)cc(NC(=O)c2ccccc2)c2c1C(=O)c1ccccc1C2=O`, the inhibition is 11.8%.
`C[C@H]1CCC[C@]2(C)C[C@H]3OC(=O)C(CN4CCCCCC4)[C@H]3C=C12` (some centres undefined): the inhibition was 34% (active).
As for `CCOC(=O)c1c(-c2ccccc2)csc1NC(=O)C(C)NCc1ccco1` (centres undefined), the figure is 1.6%.
As for `CCSc1nc2ccccc2n1CC(=O)N1CCCCC1`, the figure is 14.8%; as for `CCc1cc2c(=O)[nH]c(-c3ccncc3)nc2s1`, 29.8%; as for `CCCNC(=O)COC(=O)CCC(=O)c1cccs1`, -7.8%.
The result for `O=C(O)c1ccc(NS(=O)(=O)c2cccc(C(=O)Nc3ccc(Br)cc3)c2)cc1` reads -13.1%; that for `CNc1ccc(Cl)nn1`, -42.7%; that for `O=C(Nn1cc(C(=O)Nc2ccc(F)cc2F)c2ccccc2c1=O)c1cnccn1`, -21.1%.
With `CNC(=S)N/N=C/c1cc(C)ccc1C`, the inhibition is -38.3%.
For `CN(C(=O)COC(=O)/C=C/c1cccc([N+](=O)[O-])c1)C1CCS(=O)(=O)C1` (centres undefined), the inhibition is 61.3% (active).
For `CC(=O)c1cccc(CN2CCN(C3CCCCC3)C(CCO)C2)c1` (centres undefined), the inhibition is -6.2%.
As for `COc1ccc(-c2onc(C)c2C)cc1S(=O)(=O)NCCc1ccco1`, the inhibition was 2.5%.
The result for `Cc1ccsc1C(=O)NNC(=O)C1CCCCC1C(=O)O` (centres undefined) reads -15.7%.
As for `Cc1nc(=S)c2c([nH]1)-c1ccccc1CC21CCCCC1`, the figure is 104% (active).
The result for `O=C(c1ccc(Cl)c(S(=O)(=O)N2CCCCC2)c1)N1CCCCC1` reads -30.5%; that for `CCOc1cc(Br)cc(/C=C2\SC(=Nc3ccccc3)NC2=O)c1O`, -86.1%.
Consider `COc1cc(NS(=O)(=O)c2ccc(NC(=S)NC(=O)c3sc4cc(F)ccc4c3Cl)cc2)nc(OC)n1`, for which the inhibition is 47.7%.
The result for `Cc1ccc(C(C)NC(=S)NCc2ccc(F)cc2)c(C)c1` (centres undefined) reads 29.2%; that for `Nc1ccc(Oc2ccc(F)cc2)nc1`, -4.6%.
The result for `CCOC(=O)/C(C#N)=N/Nc1c(S(=O)(=O)Cc2ccco2)csc1C(=O)OC` reads -12.9%; that for `CC1(C)CC(=O)c2c(O)cc(O)cc2O1`, -18.9%; that for `CC1CCCCC1NC(=O)CSc1nnc(-c2ccccc2)n1N` (centres undefined), 11.7%.
As for `O=C(CCl)Nc1ccc(-c2ccccc2)cc1`, the inhibition is 78.6% (active).
The result for `COc1cc(C2C(C#N)=C(N)N(c3cccnc3)C3=C2C(=O)CC(C)(C)C3)ccc1O` (centres undefined) reads 9.6%; that for `Cc1oc2c(c(C)cc3oc(=O)c(CC(=O)N[C@@H](CC(C)C)C(=O)O)c(C)c32)c1C`, -2.2%.
`CC1=CN2C(=N)/C(=C/c3ccc([N+](=O)[O-])o3)C(=O)N=C2S1`: the inhibition is 78.2% (active).
For the compound `Cc1ccc(NC(=O)CSc2ncnc3ccccc23)cc1S(=O)(=O)N1CCCCCC1`, the inhibition was 31.7%.
The result for `O=C(O)c1ccc(N/N=C/c2ccc3c(c2)OCO3)cc1` reads 80.4% (active).
The result for `O=C(N[C@@H]1CCC(=O)N(CC[C@H](Oc2ccccc2)c2ccccc2)CC1)OCc1ccccc1` reads 53.8%.
As for `Cc1cc(C)cc(NC(=O)C2C3C=CC(O3)C2C(=O)O)c1` (centres undefined), the figure is -15.9%.
In the case of `Cc1ccc(NNC(=O)CCc2ccccc2)c(C)c1`, the inhibition is -5%.
As for `O=C(NNC(=S)Nc1ccccc1)c1ccccc1[N+](=O)[O-]`, the figure is -34.4%; as for `COC(=O)c1ccccc1NC(=O)C(C)n1nc(C)c2c(C)n(-c3ccccc3)nc2c1=O` (centres undefined), 7.4%.
In the case of `COc1ccc(C(=O)/C=C/c2ccccc2C(F)(F)F)cc1`, the inhibition is -21.4%.
As for `CCC(C)NC(=O)Cn1cc2c(n1)CCC(C)C2` (centres undefined), the figure is 7.9%.
The result for `COc1ccc(NC(=O)NC2(C(=O)N3CCCCCC3)CCCCC2)cc1` reads -9.8%; that for `CCN(CC)C1CCN(C(=O)CCn2nnnc2CN2CCOCC2)C1` (centres undefined), -54.3%; that for `Fc1ccc(CNCC2CCCO2)cc1` (centres undefined), 2.2%.
The result for `CN(C(=O)CCN1C(=O)C(C)(C)Nc2ccccc21)c1ccccc1` reads 0.1%; that for `CC(C)(C)OC(=O)CNC(=O)c1nc[nH]c1C(=O)NCc1ccc(CNC(=O)OC(C)(C)C)cc1`, -14.2%; that for `CC(=O)Nc1ccc2sc(C)nc2c1`, -14.2%.
Consider `COc1cccc(C(=O)NC2CCN(CC(=O)Nc3nccs3)CC2)c1`, for which the inhibition was 7.4%.
The result for `c1csc(-c2nc(N3CCOCC3)c3ccccc3n2)c1` reads -9.5%; that for `O=C(CN(C(=O)c1ccccc1Cl)N1C(=O)C2C3C=CC(C3)C2C1=O)c1cccs1` (centres undefined), -17%.
Regarding `CC(=O)c1ccc(NC(=O)c2cnn3ccccc23)cc1`, the inhibition was 63.1% (active).
As for `Cc1ccccc1-n1nc2c(c1NC(=O)C(C)C)CS(=O)(=O)C2`, the figure is -6.5%; as for `COc1ccc(OC)c(-c2cc(C(=O)NCCN3CCOCC3)no2)c1`, -5.6%.
As for `N#CCCn1cc(/C=C/C(=O)O)c(-c2ccc(F)cc2)n1`, the figure is -31.6%.
Take `CCN(CC)c1ncnnc1-c1ccccc1`: the inhibition is -22.1%.
The result for `CC1=C(C(=O)OCc2ccccc2)C(c2ccccc2Cl)NC(=O)N1CCCCCC(=O)O` (centres undefined) reads 68.6% (active).
The result for `Nc1nc2c(s1)CCc1ccccc1-2` reads -11.8%; that for `CCOc1ccc2nc(SCC(=O)N3CCCCCC3)c(C#N)cc2c1`, -18.2%.
The result for `CCOc1ccc(CN2CCC(Cc3ccccc3)CC2)cc1` reads -22.4%.
Turning to `N#CCSc1nc2ccccc2c(=O)n1CCC(=O)NCCc1ccccc1`, the inhibition is 32.7%.
In the case of `O=C(CSc1nnc(-c2cccnc2)n1Cc1ccco1)Nc1cccc(O)c1`, the inhibition is -18.5%.
As for `c1ccc2c(CSc3ncnc4nc[nH]c34)cccc2c1`, the figure is 71.3% (active).
As for `Cc1c(NC(N)=O)c(=O)n(-c2ccccc2)n1C`, the figure is 54.9% (active).
On to `CCOC(=O)/C(=N/Nc1ccc(Cl)cc1)S(=O)(=O)c1ccccc1`, for which the inhibition was -14.8%.
As for `CSc1ccc(C(=O)C2CCCN(C(=O)c3ccc(C)nc3)C2)cc1` (centres undefined), the figure is -25.1%; as for `Nc1cccc(N2C(=O)c3cccc4c(N)ccc(c34)C2=O)c1`, 5.7%.
Take `COCCCNC(=O)c1ccc2c(c1)OCO2`: the inhibition was -16.8%.
As for `Cc1nccn1CC(O)COc1ccc([N+](=O)[O-])cc1` (centres undefined), the inhibition was -5.8%.
The result for `O=C(N/N=C/c1ccoc1)c1ccccc1` reads 20.3%; that for `N#C/C(=C\C=C\c1ccccc1[N+](=O)[O-])C(=O)NCc1ccccc1`, 97.3% (active); that for `O=C(CN1CCN(S(=O)(=O)c2ccc(Cl)cc2)CC1)c1ccc(O)c(O)c1`, -30.9%.
As for `O=C(CCCn1cnc2ccccc2c1=O)Nc1ccccc1F`, the figure is -9.5%.
